This is a sample that favours compounds with a hit; in the whole collection about 2.9% have one here.
pPAFAH FP inh: inhibitors of human plasma PAF acetylhydrolase (pPAFAH) | Q13093 | recombinant pPAFAH, FP-rhodamine probe fluorescence polarization | inhibition, % at 3.39 µM | hit rate 1.5% among 330,000;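 active = inhibition above the mean inhibition across the screen plus 3 SD, cut at about 25% in these data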;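 also: inhibitors block binding of the rhodamine activity-based probe so polarization drops; 0% = enzyme with DMSO and 100% = wells lacking pPAFAH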
LYPLA1 counter: LYPLA1 (human) inhibition in PME1 counter-screen | inhibition, % at 5.9 µM | recombinant LYPLA1, FP-Rh probe fluorescence polarization | AID 2174 | hit rate 0.16% among 320,000;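 active = inhibition above the mean of all tested compounds plus 3 SD, set per campaign, cut at about 14% in these data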;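 also: inhibitors block serine hydrolase probe labeling of LYPLA1 so polarization falls; 0% = enzyme with DMSO and 100% = wells lacking LYPLA1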
Target sequence (O75608 whole entry, looked up): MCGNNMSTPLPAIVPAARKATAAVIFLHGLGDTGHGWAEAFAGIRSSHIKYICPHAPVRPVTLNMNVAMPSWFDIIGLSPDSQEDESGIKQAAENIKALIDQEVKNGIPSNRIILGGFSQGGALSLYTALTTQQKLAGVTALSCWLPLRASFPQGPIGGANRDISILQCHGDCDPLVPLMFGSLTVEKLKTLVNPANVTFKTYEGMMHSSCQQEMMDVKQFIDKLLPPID
LYPLA2 counter: LYPLA2 (human) inhibition in PME1 counter-screen | recombinant LYPLA2, FP-Rh probe fluorescence polarization | inhibition, % at 5.9 µM | hit rate 0.38% among 320,000 | AID 2177;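 active = inhibition above the screen-wide mean plus 3 SD, limit set per campaign, cut at about 26% in these data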;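 also: 0% = LYPLA2 with DMSO and 100% = wells lacking LYPLA2 enzyme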
PAFAH1B3 FP inh: inhibitors of human PAFAH1B3; Q15102; recombinant PAFAH1B3, FP-rhodamine probe, fluorescence polarization; inhibition, % at 3.39 µM; hit rate 0.28% among 340,000; AID 492972;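 active = inhibition above the screen-wide average of all tested compounds plus 3 SD, cut at about 25% in these data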;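 also: 0% = enzyme with DMSO only and 100% = wells lacking PAFAH1B3 protein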
PAFAH1B2 inh: blocks human PAF acetylhydrolase 1b catalytic subunit 2. inhibition, % at 3.39 µM. hit rate 1.2% among 340,000. recombinant PAFAH1B2, FP-rhodamine activity probe, fluorescence polarization. P68402;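 active = inhibition above the mean of all tested compounds plus 3 SD, cut at about 24% in these data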;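 also: 0% = enzyme with DMSO and 100% = wells lacking PAFAH1B2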
Target sequence (P68402 whole entry, looked up): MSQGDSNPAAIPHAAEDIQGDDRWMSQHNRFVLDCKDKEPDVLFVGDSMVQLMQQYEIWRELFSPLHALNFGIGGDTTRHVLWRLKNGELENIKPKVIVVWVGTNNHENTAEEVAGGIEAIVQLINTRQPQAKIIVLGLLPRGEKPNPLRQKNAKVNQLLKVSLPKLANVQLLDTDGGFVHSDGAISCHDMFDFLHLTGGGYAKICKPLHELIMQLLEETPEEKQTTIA
PAFAH2 FP inh: PAFAH2 (human) inhibition. inhibition, % at 3.39 µM. hit rate 0.99% among 340,000. recombinant PAFAH2, FP-rhodamine activity probe, fluorescence polarization. Q99487. AID 492956;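 active = inhibition above the mean over all tested compounds plus 3 SD, cut at about 30% in these data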;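 also: inhibitors block probe labeling of enzyme so polarization drops; 0% = enzyme with DMSO and 100% = wells lacking PAFAH2 protein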
PAFAH2 FP conf: confirmation of human PAFAH2 inhibitors. shares compounds with PAFAH2 FP inh. recombinant PAFAH2, FP-rhodamine activity probe, fluorescence polarization. inhibition, % at 3.39 µM. hit rate 65% among 2,300;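 active = mean inhibition over three repeats above a set limit taken from the earlier primary screen, cut at about 30% in these data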;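 also: inhibitor blocks binding of rhodamine activity probe so polarization falls; 0% = enzyme with DMSO and 100% = wells lacking PAFAH2 protein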
The depositor's hits bear a star; x = no result shown.

SMILES	pPAFAH FP inh	LYPLA1 counter	LYPLA2 counter	PAFAH1B3 FP inh	PAFAH1B2 inh	PAFAH2 FP inh	PAFAH2 FP conf
O=S(=O)(Nc1ccc2c(c1)OCCO2)c1ccc(F)c(F)c1	8	1	-1	7	9	2	x
O=C(COC(=O)c1cccs1)NCc1ccccc1	6	-4	0	10	2	47*	34*
COc1ccc(NC(=O)Cn2cc(C(=O)c3ccco3)c3ccccc32)cc1	-2	-11	-13	1	-3	4	x
COc1ccccc1C(=O)NCCC(=O)Nc1ccc(S(=O)(=O)N2CCCC(C)C2)cc1 (stereo unspecified)	0	0	-2	6	0	4	x
COc1ccc(C(=O)OCCOc2cccc(Cl)c2)cc1S(=O)(=O)N1CCOCC1	4	-3	-2	13	8	35*	19
CN(C(=O)COc1cccc(C#N)c1)C1CCS(=O)(=O)C1 (stereo unspecified)	-1	-6	-2	2	4	4	x
COc1ccccc1NC(=O)CSc1nnc(Cc2cccs2)n1C	1	1	1	5	3	66*	1
Nc1ccc(C(=O)OCc2nc3ccccc3[nH]2)cc1	6	4	5	8	3	88*	79*
CCOC(=O)c1sc(-c2ccc(C)cc2)c(C#N)c1C	-2	-2	-4	6	8	0	x
O=C(N/N=C/c1ccc2cccc(OCc3ccccc3)c2n1)c1ccc(Cl)cc1	-33	-20	-58	6	5	-13	x
COc1ccc(S(=O)(=O)C(C#N)c2nc3ccccc3nc2N2CCCC(C)C2)cc1 (stereo unspecified)	1	0	-1	7	7	31*	21
C/C=C/C(=O)OCC(=O)Nc1cccc(F)c1	3	-1	-1	5	-2	78*	65*
CNS(=O)(=O)c1cccc(C(=O)OCC(=O)Nc2ccccc2F)c1	2	0	6	-1	0	24	x
CCN(CC)c1ccc(C(=O)OCC(=O)Nc2cc(C)on2)cc1	16	0	5	6	0	90*	66*
C/C(=N\NC(=O)c1ccc(CSc2nncn2C)cc1)c1ccc(Cl)cc1	4	-1	0	6	2	-6	x
O=C(COC(=O)c1cccs1)NCCC1=CCCCC1	8	1	4	4	2	55*	41*
Cc1ccc(S(=O)(=O)N2CCCCC2)cc1NC(=O)COC(=O)c1ccc(O)cc1	15	-1	-10	6	8	60*	67*
O=C(COC(=O)c1ccc(CNS(=O)(=O)c2ccc(F)c(Cl)c2)cc1)NCC1CCCCC1	7	-4	-1	4	5	59*	66*
COc1ccccc1/C=C/C(=O)OCC(=O)N1c2ccccc2CC1C (stereo unspecified)	-1	-6	-9	-2	-1	34*	12
CCC1COCCS(=O)(=O)N1Cc1ccc(Cl)cc1 (stereo unspecified)	1	-4	-5	10	8	5	x
Cc1cccc(C(=O)N2c3ccccc3C(=O)OC2c2ccc3c(c2)OCO3)c1 (stereo unspecified)	-1	1	8	4	4	31*	34*
CC1CN(c2ccccn2)C(C)CN1C(=S)Nc1ccccc1 (stereo unspecified)	x	x	x	6	9	12	x
CC(=O)Oc1ccc2c(C)cc(=O)oc2c1	1	1	3	4	1	4	x
CCOc1ccccc1C(=O)OCC(=O)NCC1CCCCC1	13	1	2	9	-1	44*	48*
CC(Sc1ccc(Cl)cc1)C(=O)Nc1ccc2c(c1)OCO2 (stereo unspecified)	7	0	-3	-3	4	-1	x

Assay outcomes deposited in PubChem BioAssay by The Scripps Research Institute Molecular Screening Center.
